# Results published in PubChem BioAssay AID504652 (National Center for Advancing Translational Sciences (NCATS), 2011).
# “And” between values parts separate entries of the source, which are not always exact repeats. Identical values can stand only once. The whole screen tested about 360,000 compounds, of which about 11,000 (3.1%) were called active. No stated cut-off is given here; in the data, active means activity change below about -30%; inactive means the rest. Shown is part of a subset that was picked to be rich in actives.
# Target: D(1A) dopamine receptor (Homo sapiens) (UniProt P21728)
# Experiment: Antagonist of Human D 1 Dopamine Receptor: qHTS
# Conditions: HEK293 TREx D1 cells, calcium flux, dopamine EC80; at 10 µM; stronger effect = lower value
# In short: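 After overnight tetracycline induction at 30 C, force-coupled D1 HEK293 cells took up a no-wash calcium dye at room temperature. Compounds were added and monitored 180 s, and the response to EC80 dopamine was then recorded.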
# On the % scale 0 is the no-effect control and ±100 the full control effect.
# Chain of D(1A) dopamine receptor (Homo sapiens) (P21728 whole entry, looked up): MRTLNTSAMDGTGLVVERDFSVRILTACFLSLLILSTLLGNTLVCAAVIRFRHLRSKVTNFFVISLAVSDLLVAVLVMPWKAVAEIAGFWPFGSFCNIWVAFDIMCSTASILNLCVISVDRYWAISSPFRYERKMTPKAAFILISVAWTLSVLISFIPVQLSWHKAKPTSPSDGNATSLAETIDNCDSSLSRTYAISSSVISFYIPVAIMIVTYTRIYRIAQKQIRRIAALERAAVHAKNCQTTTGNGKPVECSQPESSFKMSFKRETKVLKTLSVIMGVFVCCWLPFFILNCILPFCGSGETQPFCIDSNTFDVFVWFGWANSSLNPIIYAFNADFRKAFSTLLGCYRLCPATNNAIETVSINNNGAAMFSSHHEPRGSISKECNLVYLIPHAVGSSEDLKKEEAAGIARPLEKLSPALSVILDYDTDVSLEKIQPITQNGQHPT
row,SMILES,"activity change, negative = inhibition"
1,CCS(=O)(=O)n1nc(-c2ccc(OC)cc2)nc1SC,-19.3% (inactive)
2,COc1ccc(C(CCN(Cc2ccc(OC)c(OC)c2)C(=O)CCl)c2ccccc2)cc1 (stereo not given),0.248% (inactive)
3,COc1ccc(C(F)(F)F)cc1NC(=O)c1sc2nc(-c3cccs3)ccc2c1N,-1.54% (inactive)
4,COc1ccc(-c2cnc(SCCNC(=O)c3ccc4c(c3)OCO4)[nH]2)cc1,1.65% (inactive)
5,O=S(=O)(Nc1ccccc1Br)c1cccs1,11.5% (inactive)
6,COCCCNC(=O)c1ccc(NC(=O)c2nsc3ccccc23)cc1,-4.68% (inactive)
7,COc1cc(C2c3c(oc4ccccc4c3=O)C(=O)N2c2nc(C)c(C)s2)ccc1O (stereo not given),6.01% (inactive)
8,Cn1c(CNc2nc(-c3ccccc3)cs2)nnc1SCC(=O)c1ccccc1,-24.4% (inactive)
9,COC(=O)c1nc(NC(=O)c2ccc(C(C)(C)C)cc2)n[nH]1,-14.1% (inactive)
10,Cc1ccc2c(=O)c(C(=O)c3ccc(Cl)cc3)cn(CC(=O)NC3CCCCC3)c2n1,-2.17% (inactive)
11,O=C(CSc1n[nH]c(-c2cccnc2)n1)Nc1ccnc2ccccc12,-30.8% (active)
12,CCCc1nn2c(=O)cc(COC(=O)c3ccc(NC(=O)C(C)Oc4ccccc4)cc3)nc2s1 (stereo not given),3.83% (inactive)
13,Cc1cc(Cl)ccc1OCCCC(=O)NCc1ccccn1,-2.23% (inactive)
14,Fc1ccccc1C(c1nnnn1Cc1ccc2c(c1)OCO2)N1CCN(Cc2ccccc2)CC1 (stereo not given),19.9% (inactive)
15,CCCCNC(=O)CSc1nccn1Cc1ccccc1,23.5% (inactive)
16,COc1ccccc1C(C)NC(=O)Cc1ccsc1 (stereo not given),-36.8% (active)
17,O=C(c1ccco1)n1nc(-c2ccc(Cl)cc2)nc1NCc1ccccc1,-12.9% (inactive)
18,Cc1ccc(C)c(Cn2c(=O)n(CCC(=O)NCc3ccc4c(c3)OCO4)c(=O)c3sccc32)c1,-5.56% (inactive)
19,CN(c1ccccc1)S(=O)(=O)c1cccc(NC(=O)Cc2ccc(Cl)cc2)c1,-23.4% (inactive)
20,Cc1ccc(C(=O)NC2CC(C)(C)NC(C)(C)C2)c(C)c1,-9.44% (inactive)
21,O=C(Cc1ccc(Cl)cc1)NCc1nc(-c2ccccc2)no1,-12.9% (inactive)
22,CN(C(=O)CSc1nc2ccc(NC(=O)COc3ccccc3)cc2s1)c1ccccc1,-11.3% (inactive)
23,Cc1ccc(-n2c(C)cc(/C=C(\C#N)C(=O)NCC3CCCO3)c2C)cc1 (stereo not given),-101% (active)
24,Cc1nc(CNS(=O)(=O)c2cc([N+](=O)[O-])ccc2C)cs1,8.15% (inactive)
25,OCCC1CN(Cc2ccc(Oc3ncccn3)cc2)CCN1CCc1ccccc1 (stereo not given),-6.31% (inactive)
26,Cc1ccc(C(C)NC(=O)Cn2nc(C)c([N+](=O)[O-])c2C)cc1 (stereo not given),-12% (inactive)
27,CCN(CC)C(=O)CSc1nnc(-c2ccc(S(=O)(=O)NCc3ccccc3Cl)cc2)o1,-32.6% (active)
28,NS(=O)(=O)c1ccc(CNC(=O)c2cccc(S(=O)(=O)N3CCc4ccccc43)c2)cc1,-4.68% (inactive)

row,SMILES,"activity change, negative = inhibition"
1,CCOC(=O)c1c(C)c(C(=O)NCCc2ccc(S(N)(=O)=O)cc2)c(C)n1CC,-3.79% (inactive)
2,CCCCc1ccc(S(N)(=O)=O)cc1,-32.1% (active)
3,O=C(CN1C(=O)NC2(CCCC2)C1=O)OCCOc1ccc(F)cc1,-6.87% (inactive)
4,CCOCC(=O)NCc1ccc2c(c1)cc(C)n2C,-38.5% (active)
5,Cc1cccc(CNS(=O)(=O)c2ccc(-c3cnc(C4CC4)o3)cc2)c1,-9.2% (inactive) and -2.23% (inactive)
6,Cc1ccc(CN2CCC(n3nccc3NC(=O)CCCc3ccccc3)CC2)o1,3.11% (inactive)
7,Cc1ccccc1CNC(=O)c1ccc(NC(=O)N2CCCCc3ccccc32)cc1,12.4% (inactive)
8,COc1ccc(S(=O)(=O)Nc2cc3c(C(=O)OC(C)C)c(C)oc3c3ccccc23)cc1,-3.34% (inactive)
9,Cc1cc(N2CCN(c3cccc(C(F)(F)F)c3)CC2)n2nc(-c3ccccc3)nc2n1,23.9% (inactive)
10,Cc1cccc(C(=O)Nc2ccc(-c3nc4ccccc4s3)c(C)c2)c1,-25.8% (inactive)
11,O=S(=O)(NC1CCCCC1)c1ccc(F)c2ccccc12,-32.8% (active)
12,Cc1ccc2nc(COc3cccc(NC(=O)c4cccc(Cl)c4)c3)cc(=O)n2c1,3.14% (inactive)
13,Cc1ccc(Nc2nnc(SC(C)C(=O)NC3CC3)s2)cc1 (stereo not given),-6.59% (inactive)
14,O=C(C1CCCO1)N1CCC(c2nc3ccccc3[nH]2)CC1 (stereo not given),-12.2% (inactive)
15,O=C(Nc1cccc([N+](=O)[O-])c1)Nn1cnnc1,-44.2% (active)
16,Cc1nn(-c2ccccc2)c(-n2cccc2)c1C(=O)O,-45.8% (active)
17,Cc1nc(N2CCOCC2)sc1C(=O)NN,7.42% (inactive)
18,Cc1ccc(C)c(S(=O)(=O)c2nnn3c2nc(N2CCOCC2)c2sccc23)c1,-17.7% (inactive)
19,COc1ccc(CCn2cc3c(c2-c2ccc(Br)cc2)c(=O)n(C)c(=O)n3C)cc1OC,2.27% (inactive)
20,CCn1c(=O)cc(OCC(=O)NCCCN2CCN(c3cccc(Cl)c3)CC2)c2ccccc21,-46.8% (active)
21,Cc1ccc(CNS(=O)(=O)c2ccc(-c3cc(C(F)(F)F)on3)s2)cc1,0.708% (inactive)
22,Cc1ccc(Cl)cc1NC(=O)CSc1nc2ccccc2nc1Cc1ccccc1,3.51% (inactive)
23,CCCC(=O)Nc1cc(OCC)c(NC(=O)NC2CCCCC2)cc1OCC,-5.85% (inactive)
24,COc1ccc(NC(=O)c2cc3cc(C)ccc3n2C)cc1,7.2% (inactive)
25,COc1ccc(NC(=O)CC(NC(C)c2ccccc2)C(=O)O)cc1 (stereo not given),-21.7% (inactive)
26,OCCNCc1cccc(OCc2ccccc2Cl)c1,0.511% (inactive)
27,CC(NC(=S)Nc1ccc(OC(F)F)cc1)c1ccc(F)cc1 (stereo not given),-35.4% (active)
